Source: PubChem (National Center for Advancing Translational Sciences (NCATS))
This is a sample that favours compounds with a hit; in the whole collection about 12% have one here.
Sfp PPTase inh: Sfp phosphopantetheinyl transferase inhibition; Potency, µM, hits mostly inhibitors; Q9F4F7; Biochemical Sfp PPTase activity, qHTS; AID 1490; 3.5% of 310,000 active;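 also: the enzyme is Sfp with the accession as filed and its product quenches rhodamine fluorescence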
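After 15 min at room temperature with compound, 15 nM Sfp received 5 uM rhodamine-CoA plus 12.5 uM BHQ-2-ybbR (50 mM Hepes pH 7.6, 10 mM MgCl2). Rate came from the fluorescence difference over 30 min, ex 525/em 598 nm.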
G9a block: blocks human histone lysine methyltransferase G9a; Potency, µM (doses to about 102 µM), actives largely listed as inhibitors; AID 504332; Q96KQ7; 8.8% of 350,000 active; G9a H3K9 monomethylation, AlphaScreen, 2 h; also: nearly all actives have a fitted effect of over 75% in size
Target sequence (Q96KQ7 913-1193 limits assumed): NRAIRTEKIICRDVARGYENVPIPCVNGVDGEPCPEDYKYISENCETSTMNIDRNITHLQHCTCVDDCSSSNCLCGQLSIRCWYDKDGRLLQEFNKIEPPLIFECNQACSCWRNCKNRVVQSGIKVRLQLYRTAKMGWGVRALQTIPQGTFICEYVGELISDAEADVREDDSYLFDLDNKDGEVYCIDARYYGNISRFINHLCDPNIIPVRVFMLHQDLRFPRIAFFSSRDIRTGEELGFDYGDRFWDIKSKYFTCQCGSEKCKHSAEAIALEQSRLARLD
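Quantitative HTS format: methyltransferase activity on a biotin-tagged H3K9 peptide is measured by AlphaScreen, using a rabbit anti-monomethyl-H3K9 antibody with streptavidin donor and anti-IgG acceptor beads. Final levels are 20 nM enzyme, 500 nM peptide, 20 uM SAM; 2 h RT.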
JMJD2A Tudor: blocks the human JMJD2A Tudor domain. AlphaScreen JMJD2A-Tudor / H3K4me3 peptide binding. Potency, µM (series often up to 114 µM), actives largely listed as inhibitors. 4.4% of 390,000 active; also: nearly all actives have a fitted effect of over 50% in size
HP1b binding inh: inhibitors of HP1-beta chromodomain binding to methylated histone tails; P83916; AlphaScreen HP1-beta / biotin-H3K9me3 peptide binding; Potency, µM (titrated, usually from 114 µM), actives largely listed as inhibitors; 0.56% of 390,000 active; also: nearly all actives have a fitted effect of over 70% in size
Target sequence (P83916 whole entry, looked up): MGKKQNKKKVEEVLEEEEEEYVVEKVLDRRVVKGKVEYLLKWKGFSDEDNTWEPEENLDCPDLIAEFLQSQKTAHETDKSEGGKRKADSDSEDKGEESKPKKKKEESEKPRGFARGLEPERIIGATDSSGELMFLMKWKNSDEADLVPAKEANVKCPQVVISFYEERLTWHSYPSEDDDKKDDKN
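AlphaScreen: HP1-beta (50 nM) preformed 30 min with biotin-H3(1-18)K9me3 peptide (50 nM) in PBS pH 7.4, 0.01% Tween-20. Compound added for 30 min at RT, then streptavidin donor/nickel chelate acceptor beads (10 ug/mL) for 30 min.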
BAZ2B block: BAZ2B (human) inhibition; Q9UIF8; AlphaScreen BAZ2B-H3K14Ac peptide displacement; Potency, µM (doses to about 114 µM), actives largely listed as inhibitors; 4.4% of 360,000 active; also: nearly all actives have a fitted effect of over 60% in size
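Multi-concentration screen (max 110 uM) measuring displacement of acetylated histone H3 peptide from BAZ2B by AlphaScreen, using 50 nM protein, 50 nM peptide and 10 ug/mL streptavidin donor plus Ni-chelate acceptor beads.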
Numbers stand for hits; i = inactive; ? = inconclusive; nt = no result shown; ! = a repeat was not active; [ ] = dose if it differs, or a comment. Calls follow the shape of the dose curve; as a rule, active = well fitted curve in the direction sought with a large enough effect; inconclusive = small, poorly fitted or top-dose-only effect, or another doubt; inactive = no such curve, though single readings can be large; an effect the other way counts as inactive or inconclusive.

SMILES | Sfp PPTase inh | G9a block | JMJD2A Tudor | HP1b binding inh | BAZ2B block
O=C(NCC(c1ccccc1Cl)N1CCCC1)c1ccc(N2CCCC2=O)cc1 (configuration not stated) | nt | i | i | i | i
CCCCCC(=O)NC(=S)Nc1ccc(N2CCOCC2)cc1 | i | 3.5µM | i | i | ?
CCn1c(/C=C/N(C(C)=O)c2ccccc2)[n+](CC)c2ccc(Cl)cc21 | i | 79µM | i | i | ?
Cc1ccc(S(=O)(=O)N2CCN(C(=O)CN3C(=O)NC4(CCOc5ccccc54)C3=O)CC2)cc1 (configuration not stated) | i | 56µM | i | i | i
O=C(CN1C(=O)CSc2ccc(S(=O)(=O)N3CCCC3)cc21)NCc1ccc(Cl)cc1 | nt | i | i | i | i
CCn1ccnc1[C@@H]1C[C@H]2CN(Cc3cccc(Cl)c3)C(=O)[C@]23CCCN13 | i | i | i | i | i
CCOc1cc(/C=N/N=C2/NC(=O)C(CC(=O)O)S2)ccc1OS(=O)(=O)c1ccc(C)cc1 (configuration not stated) | i | i | i | i | ?
CCCNc1c(N)n(-c2ccccc2)c(=O)[nH]c1=O | i | 35.5µM | ? | i | 56.2µM
Cc1c(C(=O)O)sc2nc(CSc3nnc(-c4ccc(F)cc4)n3C)[nH]c(=O)c12 | i | 35.5µM | ? | i | ?
Cc1ccc(C(=O)OCC(=O)Nc2ccc(N3CCOCC3)cc2)cc1 | nt | ? | i | i | i
COc1cccc(NC(=O)C(OC(=O)CNC(=O)c2ccccc2)c2ccccc2)c1 (configuration not stated) | nt | nt | i | nt | nt
CCN1CCC(=NNC(=O)c2ccco2)CC1 | i | 45µM | i[11.4 µM] | i | i
COc1cccc(C2c3c(oc4ccc(F)cc4c3=O)C(=O)N2CCN2CCOCC2)c1OC (configuration not stated) | i | i | i | i | i
O=C(NNC(=O)c1cccc(Br)c1)Nc1ccc(Cl)cc1 | i | i | 12.6µM | ? | i
COc1ccc2c(c1)O[C@@H](c1cccc(C(F)(F)F)c1)[C@H](OC(=O)Nc1ccc(C)c(Br)c1)C2=O | i | nt | nt | nt | nt
COc1ccc(Br)cc1CNC(=O)c1ccc(-n2c(C)cc3c2CCC(C)C3)cc1 (configuration not stated) | nt | i | i | i | i
CCc1ccc(N2CC(c3nc4ccccc4n3Cc3ccccc3C)CC2=O)cc1 (configuration not stated) | nt | i | i | i | i
Cc1c(C(=O)c2ccc(N(C)C)cc2)c2ccccn2c1CCC#N | i | 45µM | ? | ? | ?
COc1ccc2nc(/C=N/NC(=O)CCNC(=O)OC(C)(C)C)ccc2c1 | i | 32µM | i | i | i
CCn1cc(C(=O)Nn2cnnc2)c(=O)c2ccc(C)nc21 | i | 50µM | ? | i | i
CCCN(CCC)CCCNC(=O)c1cc2c(=O)n(C)c3ccccc3c2s1 | nt | i | i | i | nt
Cc1cc(C)c(C(=O)OCC(=O)NC(=O)c2ccccc2)c(C)c1 | nt | i | i | i | i
COc1ccccc1NC(=O)Cn1nnc(-c2ccccc2NC(=O)c2cccs2)n1 | 50µM | i | i | i | i
CC[N+](C)(CC)CC(O)COCC1COc2ccccc2O1 (configuration not stated) | i | 6.3µM | i | i | i
CCn1c2ccccc2c2cc(Nc3cc(C)nc4ncnn34)ccc21 | i | 44.7µM | ? | i | i
SMILES | Sfp PPTase inh | G9a block | JMJD2A Tudor | HP1b binding inh | BAZ2B block
Cc1[nH]nc2c1C(c1ccco1)C(C#N)=C(N)O2 (configuration not stated) | i | i | i | i | i
CN1CCN(C(c2ccccc2)c2sc3nc(-c4ccco4)nn3c2O)CC1 (configuration not stated) | nt | i | i | i | i
CCCCCCCCC1OC1CCCCCCCC(=O)O (configuration not stated) | i | nt | nt | nt | nt
O=C1c2ccccc2C(Nc2ccc3c(c2)OCCO3)N1Cc1ccccc1 (configuration not stated) | i | 45µM | 40µM | ? | 40µM
CCOCCCNC(=O)c1ccc2c(c1)NC(=O)C(CS(=O)(=O)Cc1ccc(F)cc1Cl)N2 (configuration not stated) | nt | ? | i | i | ?
COc1ccc(Cn2c3ccc(OC)cc3c3nc4ccccc4nc32)cc1 | i | i | i | i | i
COc1cc(C(=O)O)nc(OC)n1 | i | ? | 2.8µM | i | 71µM
CCCC(=O)Nc1cc(C)c(O)c(-c2nc3ncccc3o2)c1 | nt | i | i | i | i
CCN(CC)CCCN=C1N[C@@H](c2cccc(C(F)(F)F)c2)C(C(=O)OC)=C(C)N1CC | nt | nt | 25µM | i | nt
CC(=O)Oc1ccc(/C=C2/SC(=S)N(Cc3ccccc3)C2=O)cc1 | i | ? | ? | ? | 3.5µM
O=c1[nH]c(=O)c2nnc(N/N=C\c3ccc(O)cc3)nc2[nH]1 | ? | 11µM | ? | i | ?
